According to ChEMBL document CHEMBL3988442, “University of Dundee, Small-Polar-MMV Screening Library” (2021):
For some of these results: Measured potencies and affinities stand elsewhere.

What was measured:
Parameters in all cases: scale not given: direction of the effect not stated beside the values
[1] = biological target: Protein translocase subunit SecA (Escherichia coli (strain K12)) (UniProt P10408); assay: Assay to Identify E. coli SecA ATPase Inhibitors; type: functional; conditions: 30 µM
[2] = biological target: T1, Ubiquitin-activating enzyme e1, putative (Leishmania donovani (strain BPK282A1)) (UniProt E9BSI1); assay: Leishmania donovani Ubiquitin Activating Enzyme (LdE1); type: functional; conditions: 30 µM
T1 sequence (whole entry): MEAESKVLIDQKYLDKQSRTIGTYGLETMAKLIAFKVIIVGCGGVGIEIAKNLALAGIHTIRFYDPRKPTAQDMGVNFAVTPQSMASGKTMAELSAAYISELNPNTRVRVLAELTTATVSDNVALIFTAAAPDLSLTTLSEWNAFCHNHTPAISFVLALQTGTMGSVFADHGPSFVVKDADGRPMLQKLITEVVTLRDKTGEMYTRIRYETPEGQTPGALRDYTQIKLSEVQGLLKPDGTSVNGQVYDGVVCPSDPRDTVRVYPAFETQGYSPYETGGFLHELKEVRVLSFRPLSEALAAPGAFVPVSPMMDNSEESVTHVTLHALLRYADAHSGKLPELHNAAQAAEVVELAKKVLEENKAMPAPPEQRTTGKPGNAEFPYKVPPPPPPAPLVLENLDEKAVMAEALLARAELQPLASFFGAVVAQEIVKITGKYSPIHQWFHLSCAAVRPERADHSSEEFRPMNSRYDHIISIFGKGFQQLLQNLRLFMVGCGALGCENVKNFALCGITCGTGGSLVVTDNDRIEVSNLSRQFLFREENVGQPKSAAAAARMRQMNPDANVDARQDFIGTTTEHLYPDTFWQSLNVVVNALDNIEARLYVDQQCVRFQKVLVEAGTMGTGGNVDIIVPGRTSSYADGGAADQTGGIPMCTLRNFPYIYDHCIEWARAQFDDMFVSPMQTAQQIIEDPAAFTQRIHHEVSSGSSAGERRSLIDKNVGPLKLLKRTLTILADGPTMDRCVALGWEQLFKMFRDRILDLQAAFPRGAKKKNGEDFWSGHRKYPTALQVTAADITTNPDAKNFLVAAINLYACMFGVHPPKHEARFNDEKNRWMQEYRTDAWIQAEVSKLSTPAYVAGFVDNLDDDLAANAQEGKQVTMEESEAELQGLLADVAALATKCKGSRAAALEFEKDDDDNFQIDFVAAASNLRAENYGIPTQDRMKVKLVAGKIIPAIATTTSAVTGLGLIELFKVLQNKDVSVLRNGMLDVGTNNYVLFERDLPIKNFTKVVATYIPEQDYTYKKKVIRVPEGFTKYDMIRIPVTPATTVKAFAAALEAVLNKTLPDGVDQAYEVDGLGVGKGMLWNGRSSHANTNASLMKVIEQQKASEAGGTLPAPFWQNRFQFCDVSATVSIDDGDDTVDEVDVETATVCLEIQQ

[3] = biological target: AMP-activated protein kinase, AMPK (Homo sapiens) (UniProt P54646+O43741+P54619+Q9UGJ0+Q9Y478+Q13131+Q9UGI9); assay: AMP-dependent Kinase enzyme assay. An in vitro enzyme assay that detects ADP turnover that is directly proportional to AMPK activity. This uses naive AMPK that is activated during the assay with MK-8722; type: functional; conditions: 30 µM
[4] = biological target: Sialic acid-binding Ig-like lectin 9 (Homo sapiens) (UniProt Q9Y336); assay: Hs-Siglec9 ALPHAscreen SOP 20170721; conditions: 10 µM
Trypanosoma cruzi = assay: Trypanosoma cruzi phosphomannomutase and mannose-1-phosphate guanylyltransferase assay; type: functional; conditions: 10 µM
[5] = biological target: T2, Arginase-2, mitochondrial (Homo sapiens) (UniProt P78540); assay: in vitro enzyme assay to detect the production of urea directly proportional to the activity of Arginase II; type: functional; conditions: 33.3 µM; note: in the data most compounds retested in dose-response had high values
T2 sequence (whole entry): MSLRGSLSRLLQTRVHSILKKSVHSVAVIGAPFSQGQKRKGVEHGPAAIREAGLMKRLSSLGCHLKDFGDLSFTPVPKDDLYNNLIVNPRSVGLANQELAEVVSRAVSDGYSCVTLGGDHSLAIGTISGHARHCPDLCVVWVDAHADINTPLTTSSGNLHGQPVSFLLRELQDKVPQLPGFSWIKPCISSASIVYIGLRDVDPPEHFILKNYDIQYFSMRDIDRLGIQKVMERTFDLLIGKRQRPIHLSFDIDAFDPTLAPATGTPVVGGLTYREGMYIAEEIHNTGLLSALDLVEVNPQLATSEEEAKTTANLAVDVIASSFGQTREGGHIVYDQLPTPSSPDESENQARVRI

[6] = biological target: T3, Proteasome subunit beta (Trypanosoma cruzi) (UniProt O96673); assay: Trypanosoma cruzi proteasome chymotrypsin-like activity (TcProtChymo) assay.; note: in the data most compounds retested in dose-response had high values; type: functional; conditions: 9.37 µM
T3 sequence (whole entry): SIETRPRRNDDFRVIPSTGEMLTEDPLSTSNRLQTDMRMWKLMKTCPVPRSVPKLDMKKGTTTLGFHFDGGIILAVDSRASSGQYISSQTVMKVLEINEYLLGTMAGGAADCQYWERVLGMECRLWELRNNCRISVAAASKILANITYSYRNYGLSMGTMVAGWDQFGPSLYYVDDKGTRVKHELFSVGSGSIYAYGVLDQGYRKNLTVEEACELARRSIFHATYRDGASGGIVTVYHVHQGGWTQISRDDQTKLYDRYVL

Homo sapiens = species on record: Homo sapiens; assay: To identify inhibition of the IFN signalling (Jak-Stat) pathway via expression of an eGFP reporter gene under the control of an IFN-stimulated response element (ISRE) containing MxA promoter.; type: functional; conditions: 30 µM
[7] = biological target: T4, Tyrosyl-tRNA synthetase, putative (Trypanosoma cruzi (strain CL Brener)) (UniProt Q4DSP6); assay: Trypanosoma cruzi tyrosyl tRNA synthetase (TcYRS) _High Tyrosine SOP; type: functional; conditions: 30 µM; note: in the data most compounds retested in dose-response had high values
T4 sequence (whole entry): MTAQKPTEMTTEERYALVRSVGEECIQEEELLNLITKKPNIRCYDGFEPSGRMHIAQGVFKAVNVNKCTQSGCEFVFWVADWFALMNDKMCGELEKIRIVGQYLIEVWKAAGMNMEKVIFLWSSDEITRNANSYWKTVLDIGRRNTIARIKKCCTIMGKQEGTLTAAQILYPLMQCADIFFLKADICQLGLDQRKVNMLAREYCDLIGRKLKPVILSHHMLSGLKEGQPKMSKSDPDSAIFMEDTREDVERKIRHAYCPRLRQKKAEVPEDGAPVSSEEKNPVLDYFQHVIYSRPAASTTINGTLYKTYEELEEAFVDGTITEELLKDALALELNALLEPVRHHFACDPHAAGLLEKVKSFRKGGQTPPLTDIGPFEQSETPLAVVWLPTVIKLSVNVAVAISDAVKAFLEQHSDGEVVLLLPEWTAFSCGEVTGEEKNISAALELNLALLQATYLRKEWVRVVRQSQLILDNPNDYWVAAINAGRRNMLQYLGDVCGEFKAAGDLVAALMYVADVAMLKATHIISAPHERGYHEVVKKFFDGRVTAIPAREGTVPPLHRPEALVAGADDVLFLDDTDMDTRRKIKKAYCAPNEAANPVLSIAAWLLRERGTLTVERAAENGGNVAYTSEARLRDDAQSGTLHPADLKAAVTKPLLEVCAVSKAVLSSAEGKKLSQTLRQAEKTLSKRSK

[8] = biological target: T4, Tyrosyl-tRNA synthetase, putative (Trypanosoma cruzi (strain CL Brener)); assay: Trypanosoma cruzi tyrosyl tRNA synthetase (TcYRS) SOP; type: functional; conditions: 30 µM
[9] = biological target: Chromo domain-containing protein 1 (Saccharomyces cerevisiae (strain ATCC 204508 / S288c) (Baker's yeast)) (UniProt P32657); assay: ScCHD-1 Enzyme Inhibition Assay; type: functional; conditions: 30 µM; note: in the data most compounds retested in dose-response had high values
Sequence of Chromo domain-containing protein 1 (Saccharomyces cerevisiae (strain ATCC 204508 / S288c) (Baker's yeast)) (P32657 whole entry, the tested form may be a part): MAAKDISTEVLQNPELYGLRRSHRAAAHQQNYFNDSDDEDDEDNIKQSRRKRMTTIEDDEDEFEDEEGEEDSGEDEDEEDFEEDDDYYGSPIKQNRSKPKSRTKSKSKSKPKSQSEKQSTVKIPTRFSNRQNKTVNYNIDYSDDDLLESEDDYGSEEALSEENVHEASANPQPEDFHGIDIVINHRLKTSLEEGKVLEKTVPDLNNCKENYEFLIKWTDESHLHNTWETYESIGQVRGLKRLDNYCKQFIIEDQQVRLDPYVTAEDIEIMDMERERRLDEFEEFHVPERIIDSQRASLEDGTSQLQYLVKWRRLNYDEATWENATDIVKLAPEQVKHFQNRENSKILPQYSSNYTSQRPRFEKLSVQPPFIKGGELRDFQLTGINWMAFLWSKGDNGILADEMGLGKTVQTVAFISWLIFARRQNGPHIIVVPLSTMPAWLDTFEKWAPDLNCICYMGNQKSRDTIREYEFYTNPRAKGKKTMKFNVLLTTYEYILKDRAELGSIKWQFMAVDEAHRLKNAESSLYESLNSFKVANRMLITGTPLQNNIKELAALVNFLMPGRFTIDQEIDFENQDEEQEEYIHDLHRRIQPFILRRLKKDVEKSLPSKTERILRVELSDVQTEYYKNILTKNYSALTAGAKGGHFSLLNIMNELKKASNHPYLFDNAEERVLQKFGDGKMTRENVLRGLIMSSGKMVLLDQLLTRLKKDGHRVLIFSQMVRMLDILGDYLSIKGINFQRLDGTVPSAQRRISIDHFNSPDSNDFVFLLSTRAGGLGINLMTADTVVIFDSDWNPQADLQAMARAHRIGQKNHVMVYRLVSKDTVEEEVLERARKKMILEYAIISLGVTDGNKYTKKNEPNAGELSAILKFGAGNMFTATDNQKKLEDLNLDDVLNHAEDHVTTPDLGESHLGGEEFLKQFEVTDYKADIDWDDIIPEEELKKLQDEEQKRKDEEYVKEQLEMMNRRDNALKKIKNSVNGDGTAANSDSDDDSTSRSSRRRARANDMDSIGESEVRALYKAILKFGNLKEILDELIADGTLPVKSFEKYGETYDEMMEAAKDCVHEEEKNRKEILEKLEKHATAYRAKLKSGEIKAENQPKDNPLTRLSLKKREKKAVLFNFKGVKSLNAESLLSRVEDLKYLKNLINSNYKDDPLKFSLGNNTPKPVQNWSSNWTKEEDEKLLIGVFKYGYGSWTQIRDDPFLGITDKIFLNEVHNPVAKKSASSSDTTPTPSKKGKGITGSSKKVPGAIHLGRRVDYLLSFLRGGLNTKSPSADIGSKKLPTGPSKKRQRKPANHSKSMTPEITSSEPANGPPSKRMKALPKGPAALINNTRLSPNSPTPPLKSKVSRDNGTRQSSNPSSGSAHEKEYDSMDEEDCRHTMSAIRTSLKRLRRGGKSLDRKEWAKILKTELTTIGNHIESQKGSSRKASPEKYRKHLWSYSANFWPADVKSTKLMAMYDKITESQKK

Sequence of Protein translocase subunit SecA (Escherichia coli (strain K12)) (P10408 whole entry): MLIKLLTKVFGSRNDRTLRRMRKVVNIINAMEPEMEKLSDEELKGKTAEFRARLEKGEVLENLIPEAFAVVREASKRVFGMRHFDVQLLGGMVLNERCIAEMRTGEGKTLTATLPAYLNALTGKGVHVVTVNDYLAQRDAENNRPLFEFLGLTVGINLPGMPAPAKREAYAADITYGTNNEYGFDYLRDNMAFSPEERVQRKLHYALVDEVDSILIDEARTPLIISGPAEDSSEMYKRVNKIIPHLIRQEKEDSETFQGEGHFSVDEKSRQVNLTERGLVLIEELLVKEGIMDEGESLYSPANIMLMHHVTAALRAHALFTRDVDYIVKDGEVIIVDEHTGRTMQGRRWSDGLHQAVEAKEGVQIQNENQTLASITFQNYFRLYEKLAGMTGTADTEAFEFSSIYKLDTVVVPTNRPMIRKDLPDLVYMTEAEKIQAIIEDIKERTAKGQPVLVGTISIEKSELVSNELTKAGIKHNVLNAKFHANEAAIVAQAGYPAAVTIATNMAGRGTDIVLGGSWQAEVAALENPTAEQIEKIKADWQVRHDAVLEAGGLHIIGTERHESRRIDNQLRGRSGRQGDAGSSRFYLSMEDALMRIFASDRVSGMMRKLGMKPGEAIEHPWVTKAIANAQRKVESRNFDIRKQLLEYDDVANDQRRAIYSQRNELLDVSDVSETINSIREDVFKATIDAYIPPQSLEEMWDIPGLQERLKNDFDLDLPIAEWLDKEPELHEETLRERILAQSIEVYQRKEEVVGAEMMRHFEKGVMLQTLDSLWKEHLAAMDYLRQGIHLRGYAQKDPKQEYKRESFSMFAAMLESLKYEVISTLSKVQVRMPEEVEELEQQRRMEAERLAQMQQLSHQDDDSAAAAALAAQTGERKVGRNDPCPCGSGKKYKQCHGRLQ
Sequence of Sialic acid-binding Ig-like lectin 9 (Homo sapiens) (Q9Y336 whole entry): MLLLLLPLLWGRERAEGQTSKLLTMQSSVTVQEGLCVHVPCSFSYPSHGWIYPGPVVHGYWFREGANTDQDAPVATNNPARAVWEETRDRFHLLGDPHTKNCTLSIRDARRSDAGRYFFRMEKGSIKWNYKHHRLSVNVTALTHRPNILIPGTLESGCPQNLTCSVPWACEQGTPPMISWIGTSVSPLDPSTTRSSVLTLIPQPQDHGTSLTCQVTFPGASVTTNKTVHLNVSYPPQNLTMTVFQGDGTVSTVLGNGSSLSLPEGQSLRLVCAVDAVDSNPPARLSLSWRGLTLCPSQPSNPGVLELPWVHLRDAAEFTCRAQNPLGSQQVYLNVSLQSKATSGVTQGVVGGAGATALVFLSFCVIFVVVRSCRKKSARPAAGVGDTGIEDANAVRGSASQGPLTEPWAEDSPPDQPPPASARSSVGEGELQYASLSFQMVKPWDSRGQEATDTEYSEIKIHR

| Structure (SMILES) | Percent Effect [1] | Percent Effect [2] | Percent Effect [3] | Percent Effect [4] | Percent Effect (Trypanosoma cruzi) | Percent Effect [5] | Percent Effect [6] | Percent Effect (Homo sapiens) | Percent Effect [7] | Percent Effect [8] | Percent Effect [9] |
| --- | --- | --- | --- | --- | --- | --- | --- | --- | --- | --- | --- |
| CCc1nc(C2CCCN2C(=O)CCNS(C)(=O)=O)no1 (stereo not given) | -2.77% | 27% | -4.56% | -1.58% | 3.25% | -2.03% | 19% | 21.8% | 7.92% | 23.2% | -6.19% |
| COCCC(=O)N1CCC2(CN(Cc3ccc(OC)c(F)c3)C2)C1 | 1.99% | 13.7% | -3.76% | 8.62% | 5.16% | 0.399% | 6.42% | -17.9% | 6.25% | 18.5% | -0.472% |
| O=C(CSc1ccccc1Cl)NS(=O)(=O)c1ccc2c(c1)OCCO2 | -4.83% | -21.1% | 27.8% | 4.23% | 1.69% | -1.15% | 9.69% | 4.4% | -15.2% | -12.2% | -10.3% |
| O=C(CCc1cscn1)NS(=O)(=O)c1ccc2ccccc2c1 | -4.59% | 1.39% | -10.1% | 23.9% | 3.4% | 4.42% | 0.877% | 0.282% | 8.42% | 5.13% | -4.15% |
| Cc1ccc(C#N)c(N2CCC(c3nccn3CCN(C)C)CC2)n1 | -4.49% | 2.67% | 1.54% | 4.68% | -3.6% | -2.08% | 11.7% | 12.9% | 7.1% | 11.1% | -8.91% |
| COc1ccc(CS(=O)(=O)CC(=O)NCC2CC2)cc1F | -1.25% | 10.5% | 6.04% | -2.71% | 1.66% | 5.92% | 15.6% | 8.09% | 6.38% | 18.2% | -4.08% |
| CCN(CC1CN(Cc2ncc[nH]2)CCO1)c1cccnn1 (stereo not given) | -4.66% | 8% | -8.56% | 6.93% | 1.46% | 5.21% | 16.2% | 6.04% | 4.92% | 8.64% | -4.63% |
| O=c1c2sccc2nc2n1CCN(Cc1cccs1)CC2 | -2.34% | 12.2% | 10.7% | 1.3% | -0.395% | -1.16% | 10.9% | 12.6% | 0% | 11.7% | -12% |
| CCOCCn1nc(C)cc1C(=O)N1CCOCC(CO)C1 (stereo not given) | -2.3% | 18.9% | 0.311% | 24.4% | 7.14% | 31.9% | 22.1% | 1.44% | 3.7% | 12.2% | -10.6% |
| CCOCCn1c(=O)[nH]c2cc(C(=O)N(C)CCc3cn[nH]c3)ccc21 | 0.265% | 16.2% | 4.85% | 14.1% | 5.6% | 22.4% | 17.8% | 13% | 3.7% | 12.2% | -7.29% |
| CN(Cc1ccco1)[C@@H]1CN(C(=O)c2ccnnc2)C[C@@H]2CCCO[C@@H]21 | -2.86% | 2.74% | -3.12% | 2.33% | 4.76% | 2.4% | 0.77% | -17.3% | 2.08% | 8.64% | 1.23% |
| CC(=O)N1CCC(c2ccnc(Nc3cncnc3)n2)C1 (stereo not given) | -2.09% | 13.3% | 12.8% | -1.51% | -0.394% | 0.699% | -0.793% | 8.94% | 7.45% | 14.1% | -3.42% |
| CCc1n[nH]c(C2CN(C(=O)c3csnn3)CCO2)n1 (stereo not given) | -7.28% | 10.4% | 0.934% | 4.09% | 7.15% | -5.26% | 6.06% | 3.52% | 2.86% | 11.8% | -11.6% |
| Cc1nc(CN2CCOC(CNc3cccnn3)C2)cs1 (stereo not given) | 0.542% | -8.11% | -13.4% | 10.4% | 3.87% | -2.81% | 20.2% | 3.75% | 14.3% | 6.17% | -6.92% |
| CC(=O)N1CCN(Cc2csc(-c3cnn(C)c3)n2)CC1 | -5.28% | 7.89% | -1.26% | 6.08% | 9.21% | -1.53% | 2.17% | 3.43% | 4.41% | 9.76% | -7.33% |
| COCC1CCCN(C(=O)c2cc(Cn3ccc4ccccc43)[nH]n2)C1 (stereo not given) | -5.5% | -7.79% | 0.36% | 11.2% | 8.75% | -81.4% | -0.666% | -41.3% | 14% | 18.5% | 127% |
| CCN1CCN(C(=O)c2ccn(C)c(=O)c2)CC1 | -1.02% | 6.33% | 3.55% | -4.57% | -4.62% | -1.07% | 11.8% | 21.1% | 4.17% | -5.06% | -16.7% |
| NC(=O)c1nnn(-c2ccc(Br)cc2)n1 | -5.42% | 18.2% | -6.83% | -10.8% | 7.59% | 3.23% | 11.5% | 17.2% | 5.29% | 6.41% | -9.19% |
| CC(=O)NCC(=O)N1CCn2cc(CN3CCN(C)CC3)nc2C1 | -4.28% | 10.4% | -0.0716% | 14.9% | 7.57% | -1.38% | 6.16% | 9.49% | 8.6% | 16.1% | -0.16% |
| Cc1n[nH]c(C)c1-c1cnc(CC2CCN(C)C2)cn1 (stereo not given) | -1.87% | 2.67% | 9.74% | 4.94% | 3.94% | -3.5% | 0.793% | -2.19% | 4.25% | 6.41% | -1.01% |
